Source: PubChem BioAssay
An excerpt weighted towards active compounds, which were near 21% of everything screened.
DT40 TDP1 no CPT: qHTS for Inhibitors of human tyrosyl-DNA phosphodiesterase 1 (TDP1): qHTS in cells in absence of CPT | DT40 Tdp1-/- hTDP1 cells, no CPT, ATP luminescence, 48 h | Potency, µM (doses to about 46.2 µM), without a hit: at the highest dose activity change, negative = growth inhibition, usual class: inhibitors | 420,000 compounds, 15% hits | AID 686978, 2013; note: potency is the fitted concentration of half-maximal effect; nearly all actives have a fitted effect of over 55% in size
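No-CPT arm: Tdp1-/-;hTDP1 DT40 cells (400/well) plus compounds, incubated ≥48 hr at 37 °C. Readout CellTiter-Glo luminescence.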
TDP1 cell CPT: growth inhibition of DT40 Tdp1-/-;hTDP1 cells with camptothecin (screen for TDP1 inhibitors) | chicken DT40 Tdp1-/-;hTDP1 cells + 20 nM CPT, ATP luminescence, 48 h | Potency, µM (top dose mostly 46.2 µM), without a hit: top-dose activity change, negative = growth inhibition, actives largely listed as inhibitors | 420,000 compounds, 12% hits | AID 686979; note: potency is the fitted concentration of half-maximal effect; nearly all actives have a fitted effect of over 55% in size
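Cell growth measured by CellTiter-Glo luminescence after a minimum 48 h, 37 C compound exposure with 20 nM CPT in Tdp1-knockout DT40 cells stably expressing hTDP1, seeded 400/well; qHTS titration format.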
RORgamma inh: blocks mouse ROR gamma transcriptional activity. P51450. Drosophila S2 Gal4-RORgamma UAS-luciferase reporter, 20 h. Potency, µM (series often up to 53.6 µM), without a hit: at the top dose activity change, negative = inhibition, most hits filed as inhibitors. 310,000 compounds, 5.4% hits. AID 2551; note: potency is the fitted concentration of half-maximal effect; nearly all actives have a fitted effect of over 60% in size
Target sequence (P51450 whole entry, looked up, the tested form may be a part): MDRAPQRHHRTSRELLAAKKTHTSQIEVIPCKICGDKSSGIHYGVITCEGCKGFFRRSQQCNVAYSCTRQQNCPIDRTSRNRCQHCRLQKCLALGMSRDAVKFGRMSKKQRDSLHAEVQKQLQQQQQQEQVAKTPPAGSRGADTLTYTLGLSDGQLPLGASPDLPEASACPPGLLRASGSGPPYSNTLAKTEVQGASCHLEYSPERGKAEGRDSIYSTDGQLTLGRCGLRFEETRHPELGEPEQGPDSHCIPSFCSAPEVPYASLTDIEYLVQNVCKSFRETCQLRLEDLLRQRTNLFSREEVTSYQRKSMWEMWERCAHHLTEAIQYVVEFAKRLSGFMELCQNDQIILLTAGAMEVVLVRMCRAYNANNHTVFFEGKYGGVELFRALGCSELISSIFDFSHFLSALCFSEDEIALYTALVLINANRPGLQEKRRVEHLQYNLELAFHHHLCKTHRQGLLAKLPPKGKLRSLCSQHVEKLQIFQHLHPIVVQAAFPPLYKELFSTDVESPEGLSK
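Luminescence from a UAS-regulated Photinus luciferase reporter in stably transfected Drosophila Schneider cells is measured; decreased signal marks ROR gamma inhibition. Fusion expression is induced by 700 uM copper sulfate for 20 hr.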
ELG1 repair inh: blocks ELG1-dependent DNA repair in HEK293T cells; 330,000 compounds, 2.3% hits; AID 504467; HEK293T ELG1-luciferase reporter, luminescence, 16 h; DNA damage induced by 5-fluorouridine; Potency, µM (titrated, usually from 46.1 µM), without a hit: top-dose activity change, negative = inhibition, usual class: inhibitors; note: potency is the fitted concentration of half-maximal effect; nearly all actives have a fitted effect of over 55% in size
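Quantitative HTS, concentration-response format. 2,000 cells/well co-treated with 5-fluorouridine and compound, 16 hr in 5% CO2 at 37 °C; ONE-Glo luminescence read after 30 min.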
IL-1B inflam inh: blocks inflammasome-driven IL-1 beta release. THP-1 LPS/ATP IL-1B secretion, AlphaLISA, 16 h; active compounds read low. 360,000 compounds, 4.7% hits. activity change, % at 57.5 µM; in the data active = activity change below about -50%; inconclusive = mostly about -30% to -49%
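Secreted IL-1B measured by AlphaLISA bead assay after 16 h compound exposure of THP-1 cells; compounds (final up to 57.5 uM) added 1 h before LPS (250 ng/mL) and ATP (1.25 mM) stimulation; lower signal means less secretion.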
Gal4-VP16 FLuc: inhibits Gal4-VP16 luciferase reporter, ROR gamma counter-screen; Drosophila S2 Gal4-VP16 UAS-luciferase, luminescence, 20 h; Potency, µM (titrated, usually from 53.6 µM), for inactives: top-dose activity, negative = inhibition, most hits filed as inhibitors; AID 2546; 310,000 compounds, 3.5% hits;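 note: Gal4-VP16 expression switched on by copper sulfate through the metallothionein promoter; potency is the fitted concentration of half-maximal effect; nearly all actives have a fitted effect of over 50% in size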
ELG1 FLuc counter: luciferase inhibition in cell-free luciferin readout for ELG1 hits | shares compounds with ELG1 repair inh | cell-free firefly luciferase luminescence counter-screen, ViewLux | Potency, µM (doses to about 46.1 µM), for the others: at the highest dose activity change, negative = inhibition, actives largely listed as inhibitors | 350 compounds, 3% hits; note: potency is the fitted concentration of half-maximal effect
ELG1-Luc inh: confirmation of human ELG1-dependent DNA repair inhibitors; shares compounds with ELG1 repair inh; HEK293T ELG1-luciferase levels, luminescence; cells co-treated with 5-fluorouridine; Potency, µM (top dose mostly 46.1 µM), for inactives: at the top dose activity change, negative = inhibition, most hits filed as inhibitors; 670 compounds, 68% hits; note: potency is the fitted concentration of half-maximal effect; nearly all actives have a fitted effect of over 55% in size
ELG1-Luc MMS: inhibits ELG1-dependent repair under MMS stimulation in HEK293T cells | shares compounds with ELG1 repair inh | 670 compounds, 53% hits | Potency, µM (series often up to 46.1 µM), for the others: at the top dose activity change, negative = inhibition, hits mostly inhibitors | HEK293T luciferase-tagged ELG1 level, MMS stimulated; note: potency is the fitted concentration of half-maximal effect; nearly all actives have a fitted effect of over 60% in size
ELG1 5FU viab: confirmation of ELG1 repair inhibitors: viability with 5FU; shares compounds with ELG1 repair inh; Potency, µM (series often up to 46.1 µM), for inactives: at the highest dose activity change, negative = viability loss, hits mostly cytotoxic; 670 tested, under 10 active; cell viability with 5-FU, ELG1-dependent repair;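 note: ELG1-luc HEK293T cells cotreated with 5-fluorouridine at 10 µM final; potency is the fitted concentration of half-maximal effect; viability measured 16 h after compound addition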
ELG1 MMS viab: confirmation of ELG1 repair inhibitors: viability with MMS; shares compounds with ELG1 repair inh; Cell viability with MMS, ELG1-dependent DNA repair; Potency, µM (series often up to 46.1 µM), without a hit: top-dose activity change, negative = viability loss, most hits filed as cytotoxic; 670 compounds, 33% hits; AID 624251;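 note: ELG1-luc HEK293T cells co-treated with 10 µM MMS; potency is the fitted concentration of half-maximal effect; viability read 16 h after compound addition; nearly all actives have a fitted effect of over 60% in size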
ELG1 unstim viab: affects unstimulated cell viability, ELG1 hit counter-screen; AID 624252; shares compounds with ELG1 repair inh; 900 compounds, 8% hits; cell viability counter-screen, unstimulated, luminescence; Potency, µM (top dose mostly 45.9 µM), without a hit: top-dose activity change, negative = loss of viability, usual class: cytotoxic;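 note: potency is the fitted concentration of half-maximal effect; compound exposure lasted 16 hours before reading; nearly all actives have a fitted effect of over 55% in size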
FLuc enzyme: counter-screen for ELG1 repair inhibitors: firefly luciferase inhibition; Potency, µM (doses to about 57.5 µM), for the others: at the top dose activity, negative = inhibition, hits mostly inhibitors; purified firefly luciferase, luminescence counter-screen; 350 compounds, 10% hits; shares compounds with ELG1 repair inh; note: potency is the fitted concentration of half-maximal effect
An asterisk follows results filed as active; i = inactive; ? = inconclusive; / = no result given; [ ] = remark or other dose. Unless noted, calls come from the whole dose curve; as a rule, active = well fitted curve in the direction sought with a large enough effect; inconclusive = small, poorly fitted or top-dose-only effect, or another doubt; inactive = no such curve, though single readings can be large; an effect the other way counts as inactive or inconclusive. % is set by controls: 0 for no effect and ±100 for the full control effect.

SMILES	DT40 TDP1 no CPT	TDP1 cell CPT	RORgamma inh	ELG1 repair inh	IL-1B inflam inh	Gal4-VP16 FLuc	ELG1 FLuc counter	ELG1 unstim viab	FLuc enzyme	others
Nc1ccc2nc(SCC(=O)N3CCN(c4ccccc4)CC3)sc2c1	?	17.4%	28.4%	2.59µM*	-1.9	3.9%	/	?	/	ELG1-Luc inh=?;ELG1-Luc MMS=7.91µM*;ELG1 5FU viab=-2.8%;ELG1 MMS viab=7.05µM*
C=CCn1c(SCC(=O)N2CC(=O)Nc3ccccc32)nc2scc(-c3ccccc3)c2c1=O	?	?	21.4%	1.64µM*	-52.0*	-1.3%	/	?	/	ELG1-Luc inh=22.3µM*;ELG1-Luc MMS=-7.0%;ELG1 5FU viab=7.2%;ELG1 MMS viab=-7.1%
CCN(CC(=O)Nc1c(F)cccc1F)C(=O)c1ccc(S(=O)(=O)NCc2ccco2)cc1	?	?	/	?	9.7	/	/	/	/
CC(C)CC(OC(=O)c1nsc(Cl)c1Cl)C(=O)NC1CCCC1 (configuration not stated)	2.3%	0.9%	12.6%	-0.6%	0.3	-10.0%	/	/	/
Cc1ccc(N2CC(NC(=O)C3CCCC3)CC2=O)cc1C (configuration not stated)	-16.3%	-0.8%	/	/	/	/	/	/	/
O=[N+]([O-])c1ccc(OCC(O)CN2CCN(c3ccccc3F)CC2)cc1 (configuration not stated)	?	?	1.0%	-0.4%	-10.6	?	/	/	/
O=C(Nc1cnn(Cc2ccc(F)cc2)c1)c1cnn2c(C(F)F)cc(-c3ccccc3)nc12	?	-28.5%	-15.1%	2.31µM*	6.2	2.1%	?	?	-11.4%	ELG1-Luc inh=5µM*;ELG1-Luc MMS=12.6µM*;ELG1 5FU viab=?;ELG1 MMS viab=?
Cn1cccc1/C=N\NC(=O)Cc1ccc(Br)c2ccccc12	10.3µM*	14.6µM*	?	3.66µM*	14.7	11.2µM*	/	?	/	ELG1-Luc inh=?;ELG1-Luc MMS=7.91µM*;ELG1 5FU viab=-13.1%;ELG1 MMS viab=7.91µM*
COc1cc(C(=O)COC(=O)c2ccc([N+](=O)[O-])o2)cc(OC)c1OC	-8.9%	-11.7%	/	3.2%	-10.0	/	/	/	/
Clc1ccc(N2COC3c4cccc5cccc(c45)C32)cc1 (configuration not stated)	?	-27.8%	12.2%	?	37.4	?	/	/	/
O=C(NCc1cccnc1)C(=O)NCC1OCCCN1S(=O)(=O)c1ccc(F)cc1 (configuration not stated)	-2.9%	7.5%	8.6%	10.1%	3.3	-7.3%	/	/	/
Cc1ccc(-c2cc(C(F)F)n3ncc(C(=O)Nc4c(C)nn(Cc5c(Cl)cccc5Cl)c4C)c3n2)cc1	14.6µM*	10.3µM*	-8.3%	4.61µM*	-6.6	-0.1%	-4.2%	-4.6%	-5.1%	ELG1-Luc inh=3.97µM*;ELG1-Luc MMS=6.1%;ELG1 5FU viab=?;ELG1 MMS viab=2.0%
Cc1ccc(NC(=O)Nc2ccc3c(c2)OCO3)c(OC(F)F)c1	-13.9%	-1.5%	-16.5%	?	i	3.5%	/	/	/
CNc1ccc(/C=C2\C=Cc3ccccc32)cc1	-98.6%	?	/	/	/	/	57.7%	-4.7%	0.731µM*
COc1ccc(C#CC2C=CC(OC(C)=O)C(COC(C)=O)O2)cc1 (configuration not stated)	/	/	-1.9%[10 µM]	/	/	-0.8%[10 µM]	/	/	/
O=C(Nc1cc(Cl)ccc1Cl)c1ccc(OC(=O)c2ccco2)cc1	?	-3.7%	2.1%	25.3%	-15.1	-3.3%	41.5%	4.3%	4.7%
COC(=O)C1CCN(CC(=O)Nc2cc(C)c3c(=O)oc4ccccc4c3n2)CC1	?	-4.5%	/	/	/	/	/	/	/
CCc1nn(CC(=O)NC(C)CC)c(=O)c2cc3occc3n12 (configuration not stated)	-13.3%	-13.8%	/	/	/	/	/	/	/
COc1ccc(-c2cc(C(F)(F)F)n3ncc(C(=O)NCc4ccco4)c3n2)cc1	?	-16.8%	-23.2%	1.3µM*	-2.0	-27.4%	0.3%	-12.2%	-12.4%	ELG1-Luc inh=1.77µM*;ELG1-Luc MMS=?;ELG1 5FU viab=?;ELG1 MMS viab=-7.5%
CC(C)(C)C1CCc2onc(C(=O)Nc3cccc(O)c3)c2C1 (configuration not stated)	/	/	-44.0%	-0.9%	/	?	/	/	/
O=C(CSc1cccc2cccnc12)OCC(=O)c1ccc(Br)cc1	-15.4%	-1.4%	-42.6%	0.0%	13.3	-8.9%	/	/	/
CC(=O)Nc1ccc(/C=C/c2sc3ccccc3[n+]2CCCCI)cc1	?	?	/	/	/	/	/	-18.0%	/
Cc1cccc(C(=O)OCC(=O)N2CCCCCC2)c1O	16.9%	-7.6%	/	?	0.0	/	/	?	/
CN(C)c1ccc(N=Nc2ccc(/C=C/c3ccnc4ccccc34)cc2)cc1	17.8µM*	?	/	/	/	/	/	?	/
CN(C)c1ccc(-c2cc3ccccc3c(=O)o2)cc1	-29.4%	4.3%	/	?	18.0	/	85.7%	?	0.184µM*
O=C(CSc1nc(-c2ccco2)nc2cc(=O)[nH]n12)Nc1ccccc1F	6.5%	-0.5%	/	/	/	/	/	/	/
